# Compound activity (PubChem)
# Rows were chosen to be rich in hits. Some 1.7% of all compounds tested hit in one or more screens of this group.
# Caspase-1 inhib = qHTS Assay for Allosteric/Competitive Inhibitors of Caspase-1; 75,000 tested, 0.03% active; AID 900, 2007; Caspase-1 enzyme, Ac-WEHD-AFC fluorogenic rate; Potency, µM (series often up to 57.5 µM), for the others: top-dose activity change, negative = inhibition, hits mostly inhibitors;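 note: plate controls were vehicle for no effect and no substrate for full effect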
# Casp7 inh = qHTS Assay for Allosteric/Competitive Inhibitors of Caspase-7; P55210; recombinant caspase-7, Ac-DEVD-AFC fluorescence rate; Potency, µM (highest dose often 57.5 µM), for the others: at the top dose activity change, negative = inhibition, usual class: inhibitors; 75,000 tested, 0.02% active; active = well fitted inhibition curve with a large enough effect in the main read-out, with a control signal flat, not every such curve was filed as active; inconclusive = small, poorly fitted or top-dose-only effect, or a change in a side signal; note: % of control where 0% means no effect
# ALOX15 inhib = qHTS Assay for Inhibitors of 15-hLO (15-human lipoxygenase). Polyunsaturated fatty acid lipoxygenase ALOX15 (Homo sapiens), P16050. purified 15hLO-1, xylenol orange hydroperoxide absorbance. Potency, µM (doses to about 57.1 µM), for inactives: at the top dose activity change, negative = inhibition, hits mostly inhibitors. 74,000 tested, 1.4% active; note: % is set by controls: 0 for no effect and ±100 for the full control effect; nearly all actives have a fitted effect of over 55% in size
#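 Inhibition is scored from a chromogenic endpoint. After 15 min enzyme-compound contact, arachidonic acid (50 uM final) reacts 6 min with 40 nM 15hLO-1 at room temperature, then Fe-XO reagent is added for 30 min and absorbance ratio recorded.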
# 15-hLO-2 inh = qHTS Assay for Inhibitors of 15-hLO-2 (15-human lipoxygenase 2) | Polyunsaturated fatty acid lipoxygenase ALOX15B (Homo sapiens), O15296 | purified 15hLO-2, xylenol orange hydroperoxide absorbance | Potency, µM (top dose mostly 57.1 µM), inactives show top-dose activity change, negative = inhibition, hits mostly inhibitors | 110,000 tested, 0.56% active; note: % is set by controls: 0 for no effect and ±100 for the full control effect; nearly all actives have a fitted effect of over 60% in size
#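 Enzyme 50 nM, AA 45 uM, 25 mM Hepes pH 7.5 + 0.01% Triton X-100; cpd preinc 15 min RT, rxn 90 min RT; stop/detect with 200 uM XO + 300 uM Fe(II) in 50 mM H2SO4, 30 min; A573/A405.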
# ERK AVP inh = qHTS Assay for Inhibitors of the ERK Signaling Pathway using a Homogeneous Screening Assay; Potency, µM (series often up to 57.5 µM), without a hit: at the highest dose activity, negative = inhibition, hits mostly inhibitors; 72,000 tested, 0.99% active; HEK293-V1b, vasopressin-stimulated pERK AlphaScreen; note: % is set by controls: 0 for no effect and ±100 for the full control effect; nearly all actives have a fitted effect of over 55% in size
#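 qHTS, compounds titrated on V1b-expressing HEK293 cells. Preincubation 30 min at 37C, vasopressin 25 nM for 5 min, lysis 10 min, bead incubation 5 hr at room temperature.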
# The depositor's hits bear a star; ? = inconclusive; / = no result shown; [ ] = another dose, or the depositor's remark. Unless noted, calls come from the whole dose curve; as a rule, active = well fitted curve in the direction sought with a large enough effect; inconclusive = small, poorly fitted or top-dose-only effect, or another doubt; inactive = no such curve, though single readings can be large; an effect the other way counts as inactive or inconclusive. Potency is the fitted concentration of half-maximal effect.
SMILES,Caspase-1 inhib,Casp7 inh,ALOX15 inhib,15-hLO-2 inh,ERK AVP inh
CC#CCOC(=O)c1c(C)nc2sc3c(c2c1N)CC[C@@H](O)C3,-2.2%,0.7%,-7.8%,8.5%,?
Cc1cnc(CNc2ncncc2-c2ccc3c(c2)OCO3)cn1,-1.4%,-2.7%,1.7%,-11.7%,?
COC(=O)c1ccccc1NC(=O)C1CCC(=O)N1S(=O)(=O)c1ccc(C)cc1 (stereo unspecified),/,/,/,-3.1%,/
COc1ccc(NC(=O)c2cc(-c3ccc(O)cc3)on2)cc1OC,2.3%,0.6%,-3.8%,/,-11.0%
COc1cccc(-c2cnc(NCc3cc(Cl)ccc3O)n2C)c1,-5.6%,-5.0%,31.6µM*,21.6%,?
CC1C(C#N)=C(N)OC2=C1C(=O)CC(C)(C)C2 (stereo unspecified),-0.6%,-3.9%,2.2%,5.1%,-3.5%
O=C(N/N=C1/C[C@@H](O)[C@@H](O)[C@@H]2[C@@H]3C(=O)N(C[C@@H]4CCCO4)C(=O)[C@H]3CC[C@@H]12)OCc1ccccc1,-5.1%[11.5 µM],3.8%[11.5 µM],1.1%[11.4 µM],/,-2.7%[11.5 µM]
CCOC(=O)CSc1nc(Nc2ccc3c(c2)OCO3)c2ccccc2n1,/,/,/,9.1%,/
O=c1c(-c2cc(F)cc(F)c2)nc2cncnc2n1Cc1ccccc1,-7.0%,-11.0%,10.9%,18.7%,?
CC(=O)C(C(C)=O)c1c(Cl)c(O)c(O)c2c(C(=O)c3ccccc3)coc12,-5.6%,-9.1%,2.51µM*,?,?
Cc1ccc(-c2nn(C)c(=O)c3ccccc23)cc1S(=O)(=O)NCCN1CCOCC1,0.5%,-0.9%,-25.9%,3.8%,25.1µM*
CCOC(=O)N1CCN(C(=O)c2ccc(CS(=O)(=O)c3ccccc3OC)o2)CC1,-0.9%,0.3%,0.5%,-2.5%,-0.4%
COc1ccc(C2CC(=O)c3cnc(NC(=O)c4ccccc4OC)nc3C2)c(OC)c1 (stereo unspecified),-12.0%,-16.7%,-10.0%,/,10µM*
COc1cccc(Cn2c(=O)c(-c3cccs3)nc3cnc(N4CCNCC4)nc32)c1,/,?,-0.2%,40.0%,5.7%
CC1(C)CCC(NC(=O)[C@H](N)CCC(=O)O)CC1,0.3%,1.4%,3.7%,1.7%,-5.9%
O=c1c(-c2cc(F)cc(F)c2)nc2cncnc2n1Cc1ccc(F)cc1,-9.1%,-7.5%,7.94µM*,7.2%,-11.8%
CC1CCN(c2ccccc2NC(=S)NC(=O)c2ccc(-c3cccc([N+](=O)[O-])c3)o2)CC1,/,/,/,15.8µM*,/
O=C(NC1CCCC1)c1ccc2nc(-c3ccco3)c(-c3ccco3)nc2c1,/,?,10µM*,-28.5%,?
COc1ccc(S(=O)(=O)c2ccc(OC)c(OC)c2)cc1OC,-2.2%,0.7%,-8.7%,-4.4%,15.8µM*
Cc1ccc(C(=O)/C=C/Nc2cccc(O)c2)cc1,/,/,/,7.3%,/
CCCC(=O)OC(=O)CCC,-0.2%,0.5%,2.7%,-20.8%,7.0%
COc1ccccc1CNC(=O)Nc1cccs1,-5.9%,-9.6%,12.6µM*,?,/
CCOC(=O)N1CCC(n2c(SCC(=O)NCCC3=CCCCC3)nc3ccccc3c2=O)CC1,-3.3%,-7.8%,15.8µM*,-2.2%,2.3%
CC1=C(C#N)c2nc(N)c(C#N)c(C)c2/C1=C\c1ccc(C)cc1,/,/,/,25.1µM*,/
Cc1nc2scc(-c3ccccc3)c2c(=O)n1N,-1.5%,-1.2%,-10.2%,2.8%,-9.9%
SMILES,Caspase-1 inhib,Casp7 inh,ALOX15 inhib,15-hLO-2 inh,ERK AVP inh
c1coc(C2Nc3cccc4cccc(c34)N2)c1,-12.5%,-23.1%,1.58µM*,?,?
COc1ccc2c(=O)c(-c3nc(C)cs3)coc2c1,/,/,/,3.5%,/
O=C(c1ccccc1)[C@@H]1O[C@H]1c1ccc(-c2ccccc2)cc1,0.9%,-2.2%,4.8%[25.6 µM],22.3%,5.0%
COc1cccc(CC(NC(C)=O)C(=O)NC2CCN(c3nc(C)cc(C)c3C#N)CC2)c1 (stereo unspecified),-2.9%,-3.8%,1.9%,0.7%,-10.3%
Nc1ccccc1N=Nc1c(S(=O)(=O)O)cc2cc(S(=O)(=O)O)cc(O)c2c1O,1.2%[11.5 µM],-3.1%[11.5 µM],6.3%[11.4 µM],14.8%[11.4 µM],-3.4%[11.5 µM]
Cc1nn(C)cc1CNC(=O)c1cnn2c(C(F)F)cc(C3CC3)nc12,-2.0%,-2.1%,-7.8%,4.2%,7.94µM*
CC(C)C(=O)Nc1ccc(NC(=S)NC(=O)c2ccc([N+](=O)[O-])cc2)cc1,/,/,/,-12.8%,/
N=c1ccn2c(n1)O[C@H]1[C@@H](OP(=O)(O)O)[C@H](CO)O[C@H]12,-5.1%[11.5 µM],-1.4%[11.5 µM],2.2%[11.4 µM],-7.7%[11.4 µM],11.5%[11.5 µM]
CCC(=O)N1CCN(c2ccc(NC(=O)c3cc4ccccc4o3)cc2Cl)CC1,-5.8%,-6.4%,-16.7%,7.5%,31.6µM*
CC(C)(C)/C(O)=C(/C#N)c1nc2ccccc2[nH]1,-1.6%,-1.3%,-16.7%,8.9%,20µM*
COc1ccc(CC(NC(C)=O)C(=O)NC2CCN(c3nc(C)cc(C)c3C#N)CC2)c(OC)c1 (stereo unspecified),-4.8%,-2.8%,25.1µM*,1.6%,-30.9%
Nc1ccc(-c2nc3ccc(-c4nc5ccc(N)cc5[nH]4)cc3[nH]2)cc1,3.0%,-6.5%,-12.3%,14.6%[0.0915 µM],12.6µM*
O=C(O)c1ccc2cc(-c3ccc(O)c(C45CC6CC(CC(C6)C4)C5)c3)ccc2c1,-3.3%,-10.2%,?,7.94µM*,?
Nc1ncnc2oc(-c3ccco3)c(-c3ccco3)c12,-13.7%,?,2.51µM*,-21.2%,?
CCOCCCn1c(C)nc2c(c1=O)c1nc3ccccc3nc1n2CCC1=CCCCC1,?,?,25.1µM*,-19.1%,-13.4%
Cc1cc(C(=O)CSc2nnc(-c3ccco3)o2)c(C)n1Cc1ccco1,-13.5%,-12.1%,25.1µM*,-21.5%,-22.8%
Cc1cc(C(C)(C)C)c(OCCCN2CCOCC2)c(C(C)(C)C)c1,0.9%[11.5 µM],-2.5%[11.5 µM],9.5%[11.4 µM],9.1%[11.4 µM],-12.6%[11.5 µM]
CC(=O)OC(C)C,-3.4%,0.7%,-6.4%,0.1%,-5.8%
CN(C)S(=O)(=O)c1cccc(C(=O)OCC(=O)c2ccc3c(c2)NC(=O)CO3)c1,/,/,/,-13.7%,/
COc1ccc(C2=Nn3c(nnc3-c3ccccc3OC)SC2)cc1OC,0.2%,-4.0%,10.1%,-11.9%,5.01µM*
C/C(CCN1CCCc2nc(C)c(C)cc21)=N\O[C@@H](C)c1cn([C@H](CO)Cc2ccccc2)nn1,-4.4%[11.5 µM],-6.7%[11.5 µM],7.4%[11.4 µM],/,23.2%[11.5 µM]
CC(=O)OCC(=O)[C@@]1(O)[C@H](OC(C)=O)C[C@H]2[C@@H]3CCC4=CC(=O)C=C[C@]4(C)[C@@]3(F)[C@@H](O)C[C@@]21C,/,/,/,11.9%[0.0915 µM],/
C[C@@H](c1ccccc1)N1C(=O)[C@H]2[C@@H]3[C@H](O)[C@H](O)CC(=O)[C@H]3CC[C@H]2C1=O,-12.4%[11.5 µM],0.0%[11.5 µM],6.5%[11.4 µM],/,25.7%[11.5 µM]
COC(=O)c1ccc2c(c1)C(C)(C)C(/C=C/c1ccccc1O)=[N+]2C,/,/,/,15.8µM*,/
